{
  "source": "PubChem BioAssay (Tox21)",
  "note": "Results filed as inconclusive are left out. Entries that show only a call come without a potency. Active and inactive are the calls of the source. The call rests on the fitted dose curve; in most records, active means well fitted cell-killing curve with a large enough effect in the repeat runs; inconclusive means weak or mixed curves, or effect the other way; inactive means no such curve, though single readings can be large or run the other way. Potency means the concentration at half of the fitted maximal effect.",
  "data": [
    {"assay": "qHTS assay to identify small molecule antagonists of the progesterone receptor (PR) signaling pathway - cell viability counter screen (AID 1346798); further: nearly all actives have a fitted effect of over 50% in size", "settings": "PR-UAS-bla HEK293T viability, CellTiter-Glo luminescence, 16 h; series mostly up to 92.4 µM", "text": "National Center for Advancing Translational Sciences [NCATS]\nNIH Chemical Genomics Center [NCGC]\nU.S. Environmental Protection Agency [EPA]\nNational Institutes of Environmental Health Sciences [NIEHS]\nNational Toxicology Program [NTP]\nU.S. Food and Drug Administration [FDA]\nProgesterone receptor (PR), a nuclear hormone receptor, plays an important role in development, metabolic homeostasis and reproduction. It is activated by the steroid hormone progesterone. Endocrine disrupting chemicals (EDCs) and their interactions with steroid hormone receptors like PR causes disruption of normal endocrine function. To identify the compounds that inhibit PR signaling, a PR-UAS-bla GripTite cell line i.e. PR-UAS-bla HEK293T (Invitrogen, Carlsbad, CA, USA) containing a beta-lactamase reporter gene under the control of an UAS response element was used to screen Tox21 10K compound library. The cytotoxicity of the Tox21 compound library against the PR-bla cell line was tested in parallel by measuring the cell viability using CellTiter-Glo assay in the same wells.\nTox21 Assay Protocol Summary:\nPR-UAS-bla HEK293T cells were dispensed at 3,000 cells/4 uL of assay medium containing 2% charcoal stripped FBS per well into black wall/clear-bottom 1536-well plates using a Multidrop Combi (ThermoFisher Scientific, Waltham, MA) dispenser. After the assay plates were incubated at a 37C and 5% CO2 for 4 hr, 23 nL of compounds dissolved in DMSO, positive controls or DMSO only was transferred to the assay plate by a Pintool station (Kalypsys, San Diego, CA), followed by addition of 1 uL of R5020 in assay medium using a Flying Reagent Dispenser (FRD, Aurora Discovery, San Diego, CA). The plates were incubated at 37C and 5% CO2 for 16 hr. Then 1 uL of LiveBLAzer B/G FRET substrate was added using a Flying Reagent Dispenser, the plates were incubated at room temperature for 2 hours, and fluorescence intensity was measured by an Envision plate reader (PerkinElmer, Shelton, CT). For cell viability readout that measures cytotoxicity, 4 uL/well of CellTiter-Glo reagent was added into the assay plates using a FRD. After 30 min incubation at room temperature, the luminescence intensity in the plates was measured using a ViewLux (PerkinElmer) plate reader.", "values": [
      {"smiles": "CNC(=O)c1ccccc1", "Potency": "inactive"},
      {"smiles": "Cc1cc(N)c(S(=O)(=O)O)cc1Cl", "Potency": "inactive"},
      {"smiles": "CCC(CN)=C(c1ccccc1)c1ccccc1", "Potency": "inactive"},
      {"smiles": "CCCC/C=C/CCCCO", "Potency": "inactive"},
      {"smiles": "Cc1cccc(CN2CCN(C(c3ccccc3)c3ccc(Cl)cc3)CC2)c1", "note": "(stereo not given)", "Potency": "inactive"},
      {"smiles": "Cc1nc(-c2ccc3c(c2)CCN(CCC2CCC(NC(=O)/C=C/c4ccc(F)cc4)CC2)CC3)no1", "note": "(stereo not given)", "Potency": "inactive"},
      {"smiles": "O=C1C=CC(=O)N1", "Potency": "55.9 µM (active)"},
      {"smiles": "Nc1cc(C(F)(F)F)ccc1S", "Potency": "13.3 µM (active)"},
      {"smiles": "N=C1N=C(N)c2ccccc21", "Potency": "inactive"},
      {"smiles": "CC(=O)S[C@@H]1CC2=CC(=O)CC[C@]2(C)[C@H]2CC[C@@]3(C)[C@@H](CC[C@@]34CCC(=O)O4)[C@H]12", "Potency": "24.3 µM (active)"},
      {"smiles": "NNC(=O)c1cccc(C(=O)NN)c1", "Potency": "inactive"},
      {"smiles": "O=C(Oc1ccccc1)c1ccccc1C(=O)Oc1ccccc1", "Potency": "inactive"},
      {"smiles": "Cc1cc(O)c(C(C)(C)C)cc1Sc1cc(C(C)(C)C)c(O)cc1C", "Potency": "30.6 µM (active)"},
      {"smiles": "C[n+]1cc2c3c(ccc2c2ccc4cc5c(cc4c21)OCO5)OCO3", "Potency": "3.66 µM (active)"},
      {"smiles": "Fc1ccc([C@@H]2CCNC[C@H]2COc2ccc3c(c2)OCO3)cc1", "Potency": "inactive"},
      {"smiles": "CC(C)CCCCCCCCCCCCCCC(=O)O", "Potency": "inactive"},
      {"smiles": "O=S1(=O)CC(Cl)(Cl)C(Cl)(Cl)C1", "Potency": "13.7 µM (active)"},
      {"smiles": "COc1cc(-c2nc(NC(=O)c3cc4cc(C)cc(C)c4n3CC(=O)O)sc2CCC2CCCCC2)c(OC)cc1Cl", "Potency": "14.1 µM (active)"},
      {"smiles": "O=C(Oc1cccc2cccnc12)c1ccccc1", "Potency": "4.22 µM (active)"},
      {"smiles": "CC[C@@]1(O)C(=O)OCc2c1cc1n(c2=O)Cc2c-1nc1ccccc1c2/C=N/OC(C)(C)C", "Potency": "inactive"},
      {"smiles": "CCCCCCCC[N+](CCCCCCCC)(CCCCCCCC)CCCCCCCC", "Potency": "30.6 µM (active)"},
      {"smiles": "Cc1cc(C2CCCCC2)n(O)c(=O)c1", "Potency": "inactive"},
      {"smiles": "O=[N+]([O-])c1cc([N+](=O)[O-])c2ccc(S(=O)(=O)O)cc2c1O", "Potency": "inactive"},
      {"smiles": "CN(C/C=C/C#CC(C)(C)C)Cc1cccc2ccccc12", "Potency": "26.6 µM (active)"},
      {"smiles": "Oc1ccc(C2(c3ccc(O)cc3)CC3CC2C2CCCC32)cc1", "note": "(stereo not given)", "Potency": "41.6 µM (active)"},
      {"smiles": "NC(=O)N1C(=O)C(C(=O)c2cc(Cl)cs2)c2cc(F)c(Cl)cc21", "note": "(stereo not given)", "Potency": "30.6 µM (active)"},
      {"smiles": "CN(C)c1ccc(SC#N)cc1", "Potency": "inactive"},
      {"smiles": "CC(C)=CCOc1ccc(/C=C/C(=O)c2ccc(OCC=C(C)C)cc2OCC(=O)O)cc1", "Potency": "inactive"},
      {"smiles": "Cc1ccc(O)c2ncccc12", "Potency": "inactive"},
      {"smiles": "O=C1CCCc2c1cc1ccc3cccc4ccc2c1c34", "Potency": "inactive"},
      {"smiles": "CC(=O)SC[C@@H](Cc1ccccc1)C(=O)NCC(=O)OCc1ccccc1", "Potency": "inactive"},
      {"smiles": "CCOc1nc2cccc(C(=O)OC(C)OC(=O)OC3CCCCC3)c2n1Cc1ccc(-c2ccccc2-c2nn[nH]n2)cc1", "note": "(stereo not given)", "Potency": "21.7 µM (active)"},
      {"smiles": "OC1(c2ccc(Cl)c(C(F)(F)F)c2)CCN(CCCC(c2ccc(F)cc2)c2ccc(F)cc2)CC1", "Potency": "13.3 µM (active)"},
      {"smiles": "CCC(Cl)C(Cl)C(Cl)CC(Cl)C(Cl)C(C)Cl", "note": "(stereo not given)", "Potency": "inactive"},
      {"smiles": "CC(=O)N1CCN(c2ccc(OC[C@H]3CO[C@](Cn4ccnc4)(c4ccc(Cl)cc4Cl)O3)cc2)CC1", "Potency": "30.6 µM (active)"},
      {"smiles": "Oc1ccc2cc(SSc3ccc4cc(O)ccc4c3)ccc2c1", "Potency": "inactive"},
      {"smiles": "CN(C)CCCOC1(Cc2ccccc2)CCCCCC1", "Potency": "inactive"},
      {"smiles": "Clc1ccc2n[nH]nc2c1", "Potency": "inactive"},
      {"smiles": "CCC(N)(CO)CO", "Potency": "inactive"},
      {"smiles": "CCN(Cc1cccnc1)C(=O)c1cccc(Cl)c1[C@]1(C)C(=O)N(Cc2ccc(OC)cc2OC)c2ccc(Cl)cc21", "Potency": "inactive"}
    ]}
  ]
}
